Legend:
Assay in all cases: log2 ratio of Biotin-Ahx-Ub-VS probe labelling (fragment/DMSO); higher = less target engagement (more negative = stronger competition), active = hit call of the paper (q ≤ 0.05, log2 ratio ≤ -1)
Conditions in all cases: compound concentration: 200 uM; treatment time: 3 h
[1] = target: T1, ALG13 (UniProt Q9NP73)
T1 sequence (whole entry): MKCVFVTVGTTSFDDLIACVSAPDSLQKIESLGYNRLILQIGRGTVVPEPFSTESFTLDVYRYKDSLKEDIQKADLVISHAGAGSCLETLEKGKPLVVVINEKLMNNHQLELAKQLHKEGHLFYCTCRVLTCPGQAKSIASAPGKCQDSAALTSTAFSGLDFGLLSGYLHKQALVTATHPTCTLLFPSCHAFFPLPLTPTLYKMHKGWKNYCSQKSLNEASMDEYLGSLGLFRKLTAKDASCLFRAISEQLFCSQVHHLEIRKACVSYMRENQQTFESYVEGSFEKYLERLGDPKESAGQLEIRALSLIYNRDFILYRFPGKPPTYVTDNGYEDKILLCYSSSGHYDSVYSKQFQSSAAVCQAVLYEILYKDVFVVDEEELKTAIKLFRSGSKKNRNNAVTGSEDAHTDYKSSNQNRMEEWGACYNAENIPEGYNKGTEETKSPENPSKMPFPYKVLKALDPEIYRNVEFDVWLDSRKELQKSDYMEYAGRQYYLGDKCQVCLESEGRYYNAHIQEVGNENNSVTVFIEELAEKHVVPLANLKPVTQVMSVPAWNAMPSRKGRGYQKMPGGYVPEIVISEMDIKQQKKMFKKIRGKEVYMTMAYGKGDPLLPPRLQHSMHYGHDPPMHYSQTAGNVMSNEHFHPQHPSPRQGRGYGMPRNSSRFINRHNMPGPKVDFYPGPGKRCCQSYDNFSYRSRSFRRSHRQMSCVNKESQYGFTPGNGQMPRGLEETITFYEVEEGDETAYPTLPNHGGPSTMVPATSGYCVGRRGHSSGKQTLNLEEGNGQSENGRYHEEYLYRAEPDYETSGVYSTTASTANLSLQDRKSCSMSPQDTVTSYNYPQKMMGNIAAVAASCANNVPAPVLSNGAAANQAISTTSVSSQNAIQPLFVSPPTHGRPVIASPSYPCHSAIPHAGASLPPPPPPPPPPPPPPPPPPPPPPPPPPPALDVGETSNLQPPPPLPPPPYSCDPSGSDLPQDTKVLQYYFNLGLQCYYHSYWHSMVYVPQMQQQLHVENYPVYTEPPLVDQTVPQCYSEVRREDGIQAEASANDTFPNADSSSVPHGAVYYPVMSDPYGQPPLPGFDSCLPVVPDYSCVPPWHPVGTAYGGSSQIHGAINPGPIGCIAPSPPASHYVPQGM
In short: (§1)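 HEK293T lysate (495 µg per sample, in Tris/CHAPS/IGEPAL buffer with protease inhibitors) was treated in triplicate with fragment at 200 µM or with DMSO for 3 h. It was then treated with Biotin-Ahx-Ub-VS (0.5 µM final) for 1 h. Labelled DUBs were NeutrAvidin-enriched, digested with LysC and trypsin, and run by diaPASEF LC-MS/MS. Spectronaut label-free quantities were global-median-normalised. Values are average log2 ratios fragment/DMSO by unpaired t-test, using proteins with ≥2 unique peptides.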

[2] = target: ATXN3 (UniProt P54252)
In short: as §1

[3] = target: T2, BAP1 (UniProt Q92560)
T2 sequence (whole entry): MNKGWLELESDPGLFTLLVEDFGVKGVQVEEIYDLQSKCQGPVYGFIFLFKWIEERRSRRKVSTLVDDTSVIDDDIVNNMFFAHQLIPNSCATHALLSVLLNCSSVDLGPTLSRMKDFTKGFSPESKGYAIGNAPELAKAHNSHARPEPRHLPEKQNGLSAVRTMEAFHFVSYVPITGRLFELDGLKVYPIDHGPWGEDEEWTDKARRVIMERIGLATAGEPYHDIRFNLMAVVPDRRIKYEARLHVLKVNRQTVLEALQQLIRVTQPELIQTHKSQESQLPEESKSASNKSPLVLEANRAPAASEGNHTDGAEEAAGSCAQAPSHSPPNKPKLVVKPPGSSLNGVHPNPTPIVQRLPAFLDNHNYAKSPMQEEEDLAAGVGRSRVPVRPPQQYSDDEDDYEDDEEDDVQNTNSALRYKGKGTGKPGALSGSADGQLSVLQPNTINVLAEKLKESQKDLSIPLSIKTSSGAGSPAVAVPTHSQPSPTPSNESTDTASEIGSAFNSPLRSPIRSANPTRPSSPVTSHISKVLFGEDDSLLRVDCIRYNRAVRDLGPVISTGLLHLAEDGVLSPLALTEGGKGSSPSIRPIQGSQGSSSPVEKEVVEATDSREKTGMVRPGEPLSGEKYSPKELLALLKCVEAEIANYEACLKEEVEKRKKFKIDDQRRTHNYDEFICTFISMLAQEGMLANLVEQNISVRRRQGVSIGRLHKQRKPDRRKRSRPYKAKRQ
In short: as §1

[4] = target: EIF3F (UniProt O00303)
In short: as §1

[5] = target: EIF3H (UniProt O15372)
In short: as §1

[6] = target: T3, FAM105A (UniProt Q9NUU6)
T3 sequence (whole entry): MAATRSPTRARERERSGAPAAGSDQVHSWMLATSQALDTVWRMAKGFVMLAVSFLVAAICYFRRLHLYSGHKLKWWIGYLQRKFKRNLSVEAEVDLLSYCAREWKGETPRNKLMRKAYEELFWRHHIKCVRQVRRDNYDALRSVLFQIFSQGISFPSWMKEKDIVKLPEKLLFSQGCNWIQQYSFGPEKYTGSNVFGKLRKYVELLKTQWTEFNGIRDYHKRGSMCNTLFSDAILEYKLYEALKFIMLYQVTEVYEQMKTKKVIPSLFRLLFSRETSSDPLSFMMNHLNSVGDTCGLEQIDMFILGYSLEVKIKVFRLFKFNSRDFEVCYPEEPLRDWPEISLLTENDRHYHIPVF
In short: as §1

[7] = target: OTUB1 (UniProt Q96FW1)
In short: as §1

[8] = target: T4, OTUD4 (UniProt Q01804)
T4 sequence (whole entry): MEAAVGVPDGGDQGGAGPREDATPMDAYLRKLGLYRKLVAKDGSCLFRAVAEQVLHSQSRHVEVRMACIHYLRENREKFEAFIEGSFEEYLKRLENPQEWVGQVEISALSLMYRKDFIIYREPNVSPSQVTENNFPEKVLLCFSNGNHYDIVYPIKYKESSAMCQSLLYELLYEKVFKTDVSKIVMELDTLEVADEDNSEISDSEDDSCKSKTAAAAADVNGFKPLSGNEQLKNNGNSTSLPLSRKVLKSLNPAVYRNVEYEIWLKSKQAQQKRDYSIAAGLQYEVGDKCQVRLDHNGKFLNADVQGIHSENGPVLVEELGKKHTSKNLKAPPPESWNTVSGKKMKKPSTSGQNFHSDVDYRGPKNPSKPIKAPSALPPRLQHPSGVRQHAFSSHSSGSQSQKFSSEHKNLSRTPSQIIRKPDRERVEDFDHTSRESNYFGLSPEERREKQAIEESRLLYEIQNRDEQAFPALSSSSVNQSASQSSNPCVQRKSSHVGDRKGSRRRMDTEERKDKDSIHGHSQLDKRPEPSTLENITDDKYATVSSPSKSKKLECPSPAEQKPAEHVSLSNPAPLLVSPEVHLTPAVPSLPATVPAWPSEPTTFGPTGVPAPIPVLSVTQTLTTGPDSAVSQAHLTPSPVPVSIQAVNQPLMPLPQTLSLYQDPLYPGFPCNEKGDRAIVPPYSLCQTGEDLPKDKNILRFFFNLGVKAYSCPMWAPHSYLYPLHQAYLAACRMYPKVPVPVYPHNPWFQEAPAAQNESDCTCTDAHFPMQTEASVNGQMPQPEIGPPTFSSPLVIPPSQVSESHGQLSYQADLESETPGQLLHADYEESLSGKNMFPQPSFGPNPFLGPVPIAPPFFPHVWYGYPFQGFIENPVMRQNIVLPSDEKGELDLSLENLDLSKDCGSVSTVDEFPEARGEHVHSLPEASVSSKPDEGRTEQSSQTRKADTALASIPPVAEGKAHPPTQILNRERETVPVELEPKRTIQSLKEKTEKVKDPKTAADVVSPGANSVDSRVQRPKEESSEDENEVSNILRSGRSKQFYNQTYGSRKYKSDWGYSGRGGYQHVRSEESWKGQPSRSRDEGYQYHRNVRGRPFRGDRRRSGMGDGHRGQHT
In short: as §1

[9] = target: T5, OTUD5 (UniProt Q96G74)
T5 sequence (whole entry): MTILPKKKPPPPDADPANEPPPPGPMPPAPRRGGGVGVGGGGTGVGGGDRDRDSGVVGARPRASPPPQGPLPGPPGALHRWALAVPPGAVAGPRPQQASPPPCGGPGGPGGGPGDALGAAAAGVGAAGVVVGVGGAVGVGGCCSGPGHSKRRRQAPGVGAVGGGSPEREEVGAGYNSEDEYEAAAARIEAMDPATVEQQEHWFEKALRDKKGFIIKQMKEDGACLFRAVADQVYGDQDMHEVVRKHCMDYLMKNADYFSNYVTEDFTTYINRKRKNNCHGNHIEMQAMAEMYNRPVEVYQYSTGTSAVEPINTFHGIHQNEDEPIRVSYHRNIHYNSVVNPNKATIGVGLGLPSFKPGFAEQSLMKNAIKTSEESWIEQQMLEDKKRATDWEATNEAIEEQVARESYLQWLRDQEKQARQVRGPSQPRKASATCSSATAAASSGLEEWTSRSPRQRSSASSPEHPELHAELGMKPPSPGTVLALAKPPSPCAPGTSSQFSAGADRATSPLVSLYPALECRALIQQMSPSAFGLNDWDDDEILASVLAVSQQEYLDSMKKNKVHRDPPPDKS
In short: as §1

Measured: log2 ratio of Biotin-Ahx-Ub-VS probe labelling

Chain of EIF3F (O00303 whole entry): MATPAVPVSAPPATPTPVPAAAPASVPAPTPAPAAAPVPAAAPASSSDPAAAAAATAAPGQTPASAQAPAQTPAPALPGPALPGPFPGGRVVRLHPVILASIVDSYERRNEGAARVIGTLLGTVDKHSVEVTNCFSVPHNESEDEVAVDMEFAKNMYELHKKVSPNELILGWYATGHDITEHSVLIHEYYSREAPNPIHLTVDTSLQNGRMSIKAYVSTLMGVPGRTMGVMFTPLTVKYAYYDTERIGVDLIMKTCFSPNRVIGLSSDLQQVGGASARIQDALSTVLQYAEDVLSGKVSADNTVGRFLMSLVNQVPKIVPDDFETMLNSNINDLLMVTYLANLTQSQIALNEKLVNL
Chain of OTUB1 (Q96FW1 whole entry): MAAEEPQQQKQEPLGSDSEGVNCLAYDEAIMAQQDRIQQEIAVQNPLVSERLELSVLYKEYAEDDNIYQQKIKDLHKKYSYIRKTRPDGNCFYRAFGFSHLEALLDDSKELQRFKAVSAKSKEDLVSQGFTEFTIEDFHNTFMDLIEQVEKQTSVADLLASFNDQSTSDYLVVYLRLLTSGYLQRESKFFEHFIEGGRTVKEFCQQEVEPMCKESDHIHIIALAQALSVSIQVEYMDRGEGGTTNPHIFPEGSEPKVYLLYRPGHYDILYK
Chain of EIF3H (O15372 whole entry): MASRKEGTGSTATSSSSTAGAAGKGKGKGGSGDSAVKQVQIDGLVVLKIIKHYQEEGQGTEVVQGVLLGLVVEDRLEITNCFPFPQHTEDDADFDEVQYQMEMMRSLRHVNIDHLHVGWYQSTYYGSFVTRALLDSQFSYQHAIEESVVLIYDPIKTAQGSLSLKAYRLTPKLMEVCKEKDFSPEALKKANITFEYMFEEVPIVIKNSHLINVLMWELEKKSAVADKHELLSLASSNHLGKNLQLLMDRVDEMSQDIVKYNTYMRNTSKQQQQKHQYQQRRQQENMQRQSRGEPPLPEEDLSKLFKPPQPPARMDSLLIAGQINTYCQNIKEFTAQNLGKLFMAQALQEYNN
Chain of ATXN3 (P54252 whole entry): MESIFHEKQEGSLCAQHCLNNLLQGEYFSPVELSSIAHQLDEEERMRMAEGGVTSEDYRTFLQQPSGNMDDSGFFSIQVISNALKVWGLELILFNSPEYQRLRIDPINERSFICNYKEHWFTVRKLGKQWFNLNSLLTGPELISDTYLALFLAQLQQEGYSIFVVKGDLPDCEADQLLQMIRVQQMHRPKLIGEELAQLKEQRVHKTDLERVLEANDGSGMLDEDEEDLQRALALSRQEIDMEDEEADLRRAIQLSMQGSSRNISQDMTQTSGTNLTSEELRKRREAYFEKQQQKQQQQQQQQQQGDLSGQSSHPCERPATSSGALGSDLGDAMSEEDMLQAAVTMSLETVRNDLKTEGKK

Cc1cccc(C)c1NC(=O)CCl
inactive: [1] 0.022 | [2] -0.224 | [4] -0.276 | [5] 0.122 | [6] 0.266 | [7] -0.261 | [8] -0.228 | [9] -0.42
active: [3] -3.62

— the supplement of paper PMC11732987, “Enantioselective OTUD7B fragment discovery through chemoproteomics screening and high-throughput optimisation” (Communications Chemistry, 2025)
